Compounds with a hit are over-represented: about 18% of the library has one in this group of screens.
TDP1 cell noCPT: qHTS for Inhibitors of human tyrosyl-DNA phosphodiesterase 1 (TDP1): qHTS in cells in absence of CPT | DT40 Tdp1-/- hTDP1 cells, no CPT, ATP luminescence, 48 h | Potency, µM (doses to about 46.2 µM), without a hit: at the top dose activity change, negative = growth inhibition, hits mostly inhibitors | 420,000 compounds, 15% hits; note: potency is the fitted concentration of half-maximal effect; % is set by controls: 0 for no effect and ±100 for the full control effect; nearly all actives have a fitted effect of over 55% in size
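A cellular qHTS used chicken DT40 cells lacking endogenous Tdp1 but carrying stably transfected human TDP1. Compounds were applied without camptothecin, and cell growth kinetics were judged by ATP-dependent luminescence after ≥48 hr.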
TGFb SMAD3 inh: qHTS for Inhibitors of TGF-b; Potency, µM (doses to about 46.1 µM), for the others: at the top dose activity, negative = inhibition, most hits filed as inhibitors; HepG2 CAGA-GFP TGF-b/SMAD3 reporter, GFP fluorescence, 18 h; TGF-beta stimulated, 500 pg/mL final; 410,000 compounds, 1.2% hits; note: potency is the fitted concentration of half-maximal effect; % is set by controls: 0 for no effect and ±100 for the full control effect; nearly all actives have a fitted effect of over 65% in size
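TGF-beta reporter screen: HEPG2 CAGA-GFP, 1% FBS, 500 pg/mL TGF-beta final, 18 h; per-cell GFP summed per well; curves fitted and categorized by class.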
HepG2 tox: qHTS for Inhibitors of TGF-b: Cytotox Counterscreen; HepG2 CAGA-GFP viability, ATP luminescence, 18 h; Potency, µM (titrated, usually from 46.1 µM), inactives show top-dose activity change, negative = cytotoxicity, actives largely listed as cytotoxic; 410,000 compounds, 0.76% hits; AID 588856, 2011; note: potency is the fitted concentration of half-maximal effect
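CellTiter-Glo luminescence gave cytotoxicity after 18 hours at 37 degrees C. The cells were HepG2 CAGA-GFP in 1% FBS DMEM, stimulated with 500 pg/mL TGF-beta after compound addition. %Activity was normalised to no-cell wells (complete cell-killing) and DMSO (no toxicity), and curves were fitted and classified.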
TDP1 block: qHTS Assay for Inhibitors of Tyrosyl-DNA Phosphodiesterase (TDP1); AID 485290, 2010; recombinant TDP1, AlphaScreen DNA substrate cleavage; Potency, µM (highest dose often 130 µM), for the others: at the highest dose activity change, negative = inhibition, most hits filed as inhibitors; 350,000 compounds, 0.28% hits; Tyrosyl-DNA phosphodiesterase 1 (Homo sapiens), Q9NUW8; note: potency is the fitted concentration of half-maximal effect; % is set by controls: 0 for no effect and ±100 for the full control effect; nearly all actives have a fitted effect of over 40% in size
Target sequence (Q9NUW8 whole entry, looked up): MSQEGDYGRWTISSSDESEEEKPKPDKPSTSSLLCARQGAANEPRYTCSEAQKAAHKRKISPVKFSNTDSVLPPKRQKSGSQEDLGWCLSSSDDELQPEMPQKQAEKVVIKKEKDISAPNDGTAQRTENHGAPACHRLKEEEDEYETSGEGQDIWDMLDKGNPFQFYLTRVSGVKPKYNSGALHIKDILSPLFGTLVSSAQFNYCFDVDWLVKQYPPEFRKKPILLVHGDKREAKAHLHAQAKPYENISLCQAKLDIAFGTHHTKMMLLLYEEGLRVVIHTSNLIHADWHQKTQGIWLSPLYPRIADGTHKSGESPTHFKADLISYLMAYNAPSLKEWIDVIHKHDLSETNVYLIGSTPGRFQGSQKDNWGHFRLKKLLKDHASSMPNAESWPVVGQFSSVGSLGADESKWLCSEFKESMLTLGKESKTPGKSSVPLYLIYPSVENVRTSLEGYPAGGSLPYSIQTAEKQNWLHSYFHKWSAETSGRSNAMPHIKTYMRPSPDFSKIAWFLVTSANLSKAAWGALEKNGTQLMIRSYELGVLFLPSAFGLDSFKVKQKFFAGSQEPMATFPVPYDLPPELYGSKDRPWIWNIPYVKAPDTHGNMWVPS
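Recombinant human Tdp1 (E. coli-expressed, 1 nM final) preincubated with compounds 15 min at room temperature, then 5'-biotin/3'-phosphotyrosine-FITC DNA substrate (15 nM final) added for 5 min. AlphaScreen beads (10 ug/ml final) added 10 min; cleavage lowers signal.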
TDP1 cell CPT: qHTS for Inhibitors of human tyrosyl-DNA phosphodiesterase 1 (TDP1): qHTS in cells in presence of CPT | chicken DT40 Tdp1-/-;hTDP1 cells + 20 nM CPT, ATP luminescence, 48 h | Potency, µM (top dose mostly 46.2 µM), without a hit: top-dose activity change, negative = growth inhibition, hits mostly inhibitors | 420,000 compounds, 12% hits; note: potency is the fitted concentration of half-maximal effect; % is set by controls: 0 for no effect and ±100 for the full control effect; nearly all actives have a fitted effect of over 55% in size
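Chicken DT40 Tdp1-/- cells stably complemented with human TDP1 were seeded at 400 cells/well in medium containing 20 nM camptothecin, exposed to pin-transferred compounds, and grown at 37 °C for at least 48 hr. Viability was read as ATP luminescence.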
IL1B secr inh: qHTS for Inhibitors of Inflammasome Signaling: IL-1-beta AlphaLISA Primary Screen | THP-1 LPS/ATP IL-1B secretion, AlphaLISA, 16 h; stronger effect = lower value | activity change, % at 57.5 µM | 360,000 compounds, 4.7% hits | AID 743279, 2014; in the data active = activity change below about -50%; inconclusive = mostly about -30% to -49%; note: % is set by controls: 0 for no effect and ±100 for the full control effect
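THP-1 cells pretreated 1 hr with compounds (up to 57.5 uM final), then stimulated with LPS (250 ng/mL final) plus ATP (1.25 mM final); secreted IL-1B measured by AlphaLISA after 16 hr, decreased signal indicating inhibition.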
* = called active by the depositor; i = inactive; ? = inconclusive; · = no result shown; [ ] = remark or other dose. Unless noted, calls come from the whole dose curve; as a rule, active = well fitted curve in the direction sought with a large enough effect; inconclusive = small, poorly fitted or top-dose-only effect, or another doubt; inactive = no such curve, though single readings can be large; an effect the other way counts as inactive or inconclusive.

SMILES	TDP1 cell noCPT	TGFb SMAD3 inh	HepG2 tox	TDP1 block	TDP1 cell CPT	IL1B secr inh
N#C/C(=C\c1ccc(O)c([N+](=O)[O-])c1)c1nc2ccccc2s1	16µM*	13µM*	-32%	9%	26µM*	31
O=C1CC2(CCN(C(=O)COc3ccccc3F)CC2)Oc2ccccc21	?	-7%	-6%	·	-15%	-1
COC(=O)[C@H]1C[C@@]2(O)CN(S(=O)(=O)c3ccc(C)cc3)C[C@@]2(OC(=O)Nc2c(C)noc2C)C[C@H]1C(=O)OC	-15%	-4%	-3%	·	-1%	-6
O=C(CCCl)N1CCN(c2nc(-c3ccccc3)cs2)CC1	16µM*	-12%	-7%	8%	?	0
CN(/C=C/c1c([N+](=O)[O-])c(=O)n(C)c(=O)n1C)c1ccccc1	0%	2%	-4%	6%	2%	-3
COc1cc([N+](=O)[O-])ccc1NC(=O)CSc1nncn1-c1cccnc1	0.52µM*	7%	1%	3%	?	10
O=C(Nc1ccccc1)[C@@H]1CC=C[C@@H]2CCN(C3CCCCC3)C(=O)[C@@H]21	?	-3%	-2%	·	?	-13
CCOc1ccc(S(=O)(=O)N2CCCC(C(=O)N3CCN(c4ccccc4)CC3)C2)cc1 (stereo not drawn)	21µM*	?	31%	5%	16µM*	-13
CCOC(=O)[C@@H]1[C@H]2COc3ccc(Br)cc3[C@@H]2N2C(=O)N(c3ccc(F)cc3)C(=O)[C@@]12C	?	-11%	4%	0%	?	12
O=C(NCc1ccco1)C1CCN(c2nc3ccccc3n2Cc2ccccc2F)CC1	?	9%	-13%	0%	16µM*	?
CCC(=O)c1ccc(OC(=O)C2CCN(C3=NS(=O)(=O)c4ccccc43)CC2)cc1	0%	-6%	-12%	0%	1%	-20
CCOC(=O)C1CCCN(S(=O)(=O)c2ccc(S(=O)(=O)N(CC)CC)cc2)C1 (stereo not drawn)	1.5µM*	-29%	-7%	3%	2.9µM*	24
Cc1ccc(NC2=C/C(=N/S(=O)(=O)c3cccs3)c3ccccc3C2=O)cc1	3.3µM*	?	4µM*	5%	1.8µM*	-89*
S=c1[nH]nc(CN2CCCC2)n1Cc1ccccc1	0%	-4%	-1%	-3%	-6%	3
Fc1ccc(F)c(CNc2ncnc3cc(Cl)ccc23)c1	15µM*	0%	-21%	·	15µM*	?
Cc1cccc(-n2c(C)nc3cc(C(=O)NCCC4=CCCCC4)ccc32)c1	?	0%	-25%	8%	15µM*	·
CCc1noc(C)c1C(=O)N1CCN(c2cccc(C)c2C)CC1	15µM*	-15%	0%	0%	?	4
CCOc1ccc(NC(=O)CSc2oc(-c3cccs3)nc2S(=O)(=O)c2ccc(C)cc2)cc1	3.3µM*	-20%	8%	0%	12µM*	·
CCOC(=O)C1=C(CC)Nc2ccccc2N=C1NC(=O)c1ccc(C)c(S(=O)(=O)N2CCOCC2)c1	?	7%	-3%	-4%	16µM*	-10
C=CCNC(=S)N/N=C/c1ccc(-c2ccc(Cl)cc2Cl)o1	5.8µM*	?	-29%	·	5.2µM*	3
COc1cc([C@@H]2[C@H]3CNCC=C3C(C#N)=C(N)C2(C#N)C#N)ccc1OC(C)C	?	46%	-7%	7%	9.2µM*	-19
O=S(=O)(Nc1ccc(O)c2ccccc12)c1ccc(F)cc1	9.2µM*	?	5µM*	·	12µM*	16
COc1cnn(-c2ccccc2)c(=O)c1SCc1ccc(Cl)cc1Cl	21µM*	-3%	21%	-1%	29µM*	-51*
O=C(NC1CCC(O)CC1)c1cccc2cccnc12 (stereo not drawn)	-4%	-2%	-15%	·	37%	-3
CCCCCCC#CC1C=CC(Oc2ccc(C=O)cc2)C(CO)O1 (stereo not drawn)	·	·	·	1%[21 µM]	·	·
SMILES	TDP1 cell noCPT	TGFb SMAD3 inh	HepG2 tox	TDP1 block	TDP1 cell CPT	IL1B secr inh
Cc1ccccc1NCC(=O)N/N=C/C(Br)=C/c1ccccc1	13µM*	?	-71%	-7%	5.2µM*	?
CC(=O)N1CCN(CC(=O)Nc2cc(S(=O)(=O)N3CCCCC3)ccc2C)CC1	0%	2%	-3%	0%	2%	0
COc1ccc(C(=O)N2CC3(C)CC2CC(C)(C)C3)cc1 (stereo not drawn)	?	15%	-10%	3%	?	-28
COc1cc(NS(=O)(=O)c2ccc(NC(=S)NC(=O)c3ccc(F)c(F)c3)cc2)nc(OC)n1	4%	4%	17%	5%	2%	38
O=C(NCCc1ccccc1)c1ccc(Cl)c(S(=O)(=O)N2CCCC2)c1	?	-27%	-50%	4%	?	12
Cc1c(OC(C)C(=O)NCc2ccccn2)ccc2c3c(c(=O)oc12)CCCC3 (stereo not drawn)	?	-15%	-14%	6%	13µM*	-28
CCCNC(=O)NC(=O)COC(=O)c1ccc(S(=O)(=O)N(C)c2ccccc2OC)cc1	21µM*	-9%	-13%	1%	29µM*	27
COc1ccc(C(CNC(=O)c2cc3ccccc3cc2O)N2CCOCC2)cc1 (stereo not drawn)	?	?	-11%	·	?	-7
O=C(NC1CCCC1)C1C(c2ccc(C(F)(F)F)cc2)=Nc2ccccc2N1C(=O)c1ccco1 (stereo not drawn)	?	·	·	·	16µM*	9
CCOC(=O)c1c(-c2ccccc2)csc1NC(=O)c1ccc(S(=O)(=O)N2CCOCC2)cc1	10µM*	2%	13%	0%	5.8µM*	0
Fc1cccc(Nc2cc(-n3cccn3)ncn2)c1	10µM*	-5%	-23%	-6%[56.1 µM]	21µM*	13
CCCC(=O)NC(c1ccc(OC)cc1)c1ccc2cccnc2c1O (stereo not drawn)	2.6µM*	?	-9%	10%	2.3µM*	106
Cc1ccc(N(CC(=O)NCc2ccc(OC(C)C)cc2)S(=O)(=O)N(C)C)cc1	?	-14%	-6%	-1%	-9%	·
